High-throughput results as filed in PubChem.
Sa ugtP lethal: compounds lethal to S. aureus RN4220 ugtP deletion mutant; 330,000 tested, 0.54% active; OD600 growth, 16 h; AID 1259309; growth inhibition, % (concentration not given with the values); in the data active means growth inhibition above about 68%;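 further: plate controls were untreated wells for no effect and antibiotic for full effect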
Sa RN4220 lethal: kills Staphylococcus aureus RN4220 | AID 1259311 | inhibition, % (concentration not given with the values) | 330,000 tested, 0.33% active | S. aureus RN4220 growth, OD600, 16 h; in the data active means inhibition above about 85%;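 further: plate controls were untreated cells for no effect and reference antibiotic for full effect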
Mtb hypoxia rep: reduces hypoxia-regulated biosensor signal in M. tuberculosis; M. tuberculosis hypoxia-regulated fluorescent reporter, fluorescence; AID 1159583; 300,000 tested, 0.1% active; fluorescence inhibition, % (concentration not given with the values); in the data active means fluorescence inhibition mostly above about 23%, no sharp cut-off; inactive means mostly below about 17%
SSB-PriA inh: inhibitors of Klebsiella pneumoniae PriA binding to SSB C-terminal tail; 430,000 tested, 0.6% active; AlphaScreen SSBct-PriA binding, biotinylated peptide; inhibition, % at 33 µM; AID 1272365; in the data active means inhibition mostly above about 37%, no sharp cut-off; inactive means mostly below about 20%;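 further: plate controls were negative control peptide for no effect and reference peptide for full effect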
CCHF vOTU inh: blocks the CCHF virus ovarian tumor domain protease; CCHFV vOTU protease, Pep-AMC fluorescence; inhibition, % at 11.5 µM; 370,000 tested, 0.55% active; AID 651958; in the data active means inhibition above about 30%; further: 0% = vehicle wells with enzyme and 100% = no enzyme wells
* hit, by the source's call; i = inactive; · = no result given; ! = not confirmed by another sample. The list is not random: actives were taken first. Their share in the collection is about 1.4%.

SMILES	Sa ugtP lethal	Sa RN4220 lethal	Mtb hypoxia rep	SSB-PriA inh	CCHF vOTU inh
CCCCN(CC)c1nc(-c2ccncc2)nc2ccccc12	-15.5	-9.2	11.1	-32.4	5.0
O=C(CCCN1C(=O)/C(=C\c2ccccc2)SC1=S)Nc1cccc(C(=O)O)c1	·	·	·	-2.5	7.2
CCOc1ccc(NC(=O)CSc2n[nH]c(N)n2)cc1	·	·	·	-17.0	·
CN1C(=O)/C(=C/c2ccc(N3CCCCCC3)o2)C(=O)NC1=S	1.6	2.6	44.9*	-2.1	-12.8
Cn1ccnc1N1CCN(C(=O)COc2ccc(F)cc2)CC1	·	·	·	-12.0	·
Cc1nc2cc(C(=O)OCC(=O)Nc3cccc(Cl)c3)ccc2n1-c1ccccc1	99.4*	-3.2	-2.6	-20.4	5.2
O=C(NN=Cc1ccc([N+](=O)[O-])o1)c1ccc2c(c1)OCO2	97.7*	87.7*	3.2	-0.9	·
COc1ccc(NC(=O)COC(=O)CC23CC4CC(CC(C4)C2)C3)c([N+](=O)[O-])c1	-8.3	-1.3	5.7	65.6*	0.5
COC(=O)c1ccccc1NC(=O)N1c2ccccc2Sc2ccccc21	94.2*	-7.7	-3.5	-19.7	16.7
CCSc1nnc(NC(=O)CSc2nccn2-c2cccc(Cl)c2)s1	·	·	·	-9.0	·
Nc1nn2c(-c3ccccc3)cc(=O)[nH]c2c1N=Nc1ccc(Br)cc1	100.1*	99.7*	12.3	-1.8	-9.0
CC(C)=CCCC1=CCC(C=NNC(N)=O)C(C)C1 (centres undefined)	93.2*	1.4	-0.1	-5.8	·
O=C(NC(=S)Nc1ccccc1N1CCCCC1)c1ccc(F)cc1Cl	91.0*	-13.2	6.3	3.9	0.0
COC(=O)c1c(-c2ccc(OC)cc2)sc2ccc(OC)cc12	91.3*	0.2	8.4	-47.8	7.1
Cc1ccccc1NC(=O)CCC(=O)NN=Cc1cc([N+](=O)[O-])ccc1O	84.8*	94.8*	16.0	0.0	·
O=C1C(Br)=Cc2cccc3cccc1c23	91.5*	82.5	·	16.6	-2.2
O=C(Nc1cccnc1)Nc1ccccc1Cl	-3.2	5.2	-2.3	-8.1	-2.2
COc1cccc2cc(S(=O)(=O)c3ccc(C)c(Cl)c3)c(=O)oc12	·	·	·	4.0	·
O=C(CSc1n[nH]c(=O)c2cc(-c3ccco3)nn12)N1CCN(c2ccccc2F)CC1	·	·	·	6.0	·
COc1ccc(N2C(=O)C(Cl)=C(Nc3ccccc3O)C2=O)cc1	-6.5	-15.0	25.7	1.0	8.6
Cc1ccc2sc(N(CCCN(C)C)C(=O)c3ccc(S(=O)(=O)N(C)C4CCCCC4)cc3)nc2c1C	-17.2	-4.2	25.6	40.0*!	0.4
O=C(Nc1ccc(OC(F)(F)F)cc1)Nc1cccc([N+](=O)[O-])c1	99.7*	100.0*	1.4	-8.2	-8.6
CS(=O)(=O)C1CCN(C(=O)c2cccc(C#N)c2)C1 (centres undefined)	·	·	·	-3.0	·
COc1ccc(-c2cc3ccccc3n2CC(O)Cn2nc(C)cc2C)cc1 (centres undefined)	0.0	3.6	·	47.2*	12.0
Cc1ccc(NC(=O)CSc2n[nH]c(-c3ccccn3)n2)cc1	-6.0	0.3	-14.7	96.8*	3.5
SMILES	Sa ugtP lethal	Sa RN4220 lethal	Mtb hypoxia rep	SSB-PriA inh	CCHF vOTU inh
COc1ccc(C2CC(=O)C=C(c3cccc(OC)c3OC)C2)cc1OC (centres undefined)	6.2	5.0	9.7	·	·
CC(=O)Nc1ccc(NC(=S)NC(=O)C2CCCC2)cc1	32.0	0.0	1.9	-10.0	-5.3
Nc1nc(-c2ccccn2)nc(N)c1Cc1c(F)cccc1Cl	-5.7	5.1	14.9	35.2	-8.0
CCOc1ccc(C=NNC(=O)c2ccccc2NC(=O)c2ccc(OC)cc2)cc1	15.6	-4.1	-0.6	5.3	·
COc1cccc(Nc2nc(-c3ccccc3)nc3ccccc23)c1	90.6*	57.1	1.6	-53.3	-3.7
CC(C)Oc1ccc(C(=O)Nc2ccc3c(c2)N(C(=O)C(C)(C)C)CC3)cc1	·	·	·	11.0	·
COc1cc([N+](=O)[O-])ccc1-c1ccc(C=NNC(=O)c2ccccc2O)o1	4.2	1.9	10.4	·	·
COc1ccc(C(O)=C2C(=O)C(=O)N(CCN(C)C)C2c2cccc(OC)c2OC)cc1Cl (centres undefined)	·	·	·	-7.7	·
CS(=O)(=O)Nc1ccc2c(c1)CN(S(=O)(=O)c1ccccc1)CC2	·	·	·	8.0	·
CCCCc1ccc(-c2ccc(Br)cc2)nc1	87.7*	17.9	1.5	-17.0	-17.2
O=C1/C(=C\c2ccco2)SC(=S)N1CCC(=O)N1c2ccccc2Sc2ccc(Cl)cc21	·	·	·	-1.0	·
CN1CCc2cc3c(c4c2[C@H]1[C@H](O)c1ccccc1-4)OCO3	·	·	·	5.3	37.4*
CC(C)CCOC(=O)C[N+](C)(C)CCOC1CC2CCC1(C)C2(C)C (centres undefined)	100.7*	45.5	41.1*	-24.1	7.2
CCN1CCN(c2nc3ccc(OC(=O)c4ccc(Br)s4)cc3s2)CC1	·	·	·	-6.0	·
CCC(CO)Oc1cc(NCc2ccc(Cl)cc2Cl)c2ncn(C(C)C)c2c1 (centres undefined)	-21.5	11.5	2.1	39.0*	9.1
O=C(NN=Cc1cc([N+](=O)[O-])ccc1O)C1CC1	79.9	89.5*	4.7	0.7	·
O=C(NC(=S)NCCOCc1ccc(Cl)cc1)c1cncc(Br)c1	·	·	·	5.0	·
CCCNC(=O)N1C2CCC1C(C(=O)OC)=C(c1ccc(OC)c(OC)c1)C2 (centres undefined)	-1.2	5.2	4.0	·	·
CC(C)(C)OC(=O)N(CCc1ccccc1)Cc1cccc(OCc2cccc(NC(=O)C3CCC3)c2)c1	·	·	·	-1.5	13.4
CCc1cc(=O)[nH]c(SCC(=O)N2CCCCC2)n1	·	·	·	1.0	·
CS(=O)(=O)N1CCC(C(=O)N(Cc2cccnc2)c2nc3ccccc3s2)CC1	·	·	·	-19.0	·
CCc1nnc(NS(=O)(=O)c2ccc(NC(=S)NC(=O)c3ccc(Br)cc3)cc2)s1	85.9*	29.1	15.9	-6.2	20.3
Cc1cc2nc3ccc(=[N+](C)C)cc-3sc2cc1N	44.4	68.7	9.3	83.1*	·
COC1(CNC(=O)c2ccc3nsnc3c2)CCSC1 (centres undefined)	·	·	·	-15.0	·
Cc1nc(-c2ccc(S(=O)(=O)Nc3cccc(S(N)(=O)=O)c3)s2)cs1	8.1	0.9	-8.0	-3.7	1.3
SMILES	Sa ugtP lethal	Sa RN4220 lethal	Mtb hypoxia rep	SSB-PriA inh	CCHF vOTU inh
CC(=NNC(=O)c1ccccc1)c1c(C)[nH]n(-c2ccccc2)c1=O	-6.5	7.5	6.8	-2.5	·
COc1cc(OC)c2c(-c3ccccc3)cc(=O)oc2c1C(CCN1CCCCC1)c1ccc(N(C)C)cc1 (centres undefined)	-6.4	-5.5	-3.8	74.3*	·
O=C(NN=Cc1ccc([N+](=O)[O-])o1)c1ccccc1NS(=O)(=O)c1cccs1	100.0*	100.0*	14.1	·	·
O=C(CSc1cccc2cccnc12)N1CCCCCC1	·	·	·	101.8*	·
CC(=O)c1c(N2CCN(c3cccc(Cl)c3)CC2)nc(=S)n(-c2ccccc2)c1C	82.7*	71.5	1.2	1.7	-9.0
COc1ccccc1/C=C/C=N/NC(=O)c1ccccn1	·	·	·	·	24.7
O=C(Nc1cc(-n2ccnc2)ncn1)c1cnn(-c2ccccc2)n1	·	·	·	2.0	·
O=C(CN1C(=O)c2ccccc2S1(=O)=O)Nc1ccc(C(F)(F)F)cc1	·	·	·	9.0	·
Cc1cc(NN=Cc2ccccc2O)c2ccccc2n1	-15.5	-2.5	72.5*	-2.9	·
Cc1ccc(-c2csc(NC(=O)c3cccc(Br)c3)n2)c(C)c1	·	·	·	-4.0	·
C#CCOCCOCCOCCNc1nc(N2CCN(C(=O)[C@H](Cc3cc4ccccc4[nH]3)n3cc([C@@H](N)Cc4ccc(O)cc4)nn3)CC2)nc(N2CCN(C(=O)[C@H](Cc3cc4ccccc4[nH]3)n3cc([C@@H](N)CC(C)C)nn3)CC2)n1	·	·	·	22.3	·
CCN1/C(=C/c2cc[n+](CCCS(=O)(=O)[O-])c3ccccc23)Sc2ccccc21	10.5	4.6	18.1	·	3.1
Cc1cc(C(=O)N2CCC(C)CC2)on1	3.2	0.7	14.8	-3.6	-15.0
O=C(NCC(c1cccs1)N1CCc2ccccc21)c1ccc2c(c1)OCO2 (centres undefined)	·	·	·	39.0*	·
CCc1sc(N(C(=O)Cc2ccccc2)c2ccccc2F)nc1-c1ccc(C)cc1	84.8*	-10.9	5.4	-5.2	5.8
